Screens deposited in PubChem BioAssay by National Center for Advancing Translational Sciences (NCATS).
Pf growth 48h = P. falciparum growth inhibition at 48 hours (one generation). AID 504832. Potency, µM (titrated, usually from 28.7 µM), for inactives: top-dose activity change, negative = inhibition, most hits filed as inhibitors. P. falciparum luciferase growth in erythrocytes, 48 h. 310,000 tested, 5.9% active; note: % is set by controls: 0 for no effect and ±100 for the full control effect
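In quantitative HTS format, infected erythrocytes bearing luciferase-reporter parasites were treated for a single generation at 37 C. Luminescence after adding detection reagent served as the growth measure.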
AmpC detergent = inhibitors of E. coli AmpC beta-lactamase with detergent. AmpC hydrolysis of nitrocefin, absorbance 480 nm, 0.01% Triton. 370,000 tested, 0.041% active. Potency, µM (titrated, usually from 114 µM), for inactives: at the highest dose activity change, negative = inhibition, hits mostly inhibitors;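 note: 0% = no-compound wells and -100% = no-enzyme wells; nearly all actives have a fitted effect of over 25% in size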
Target sequence (P00811 whole entry, looked up): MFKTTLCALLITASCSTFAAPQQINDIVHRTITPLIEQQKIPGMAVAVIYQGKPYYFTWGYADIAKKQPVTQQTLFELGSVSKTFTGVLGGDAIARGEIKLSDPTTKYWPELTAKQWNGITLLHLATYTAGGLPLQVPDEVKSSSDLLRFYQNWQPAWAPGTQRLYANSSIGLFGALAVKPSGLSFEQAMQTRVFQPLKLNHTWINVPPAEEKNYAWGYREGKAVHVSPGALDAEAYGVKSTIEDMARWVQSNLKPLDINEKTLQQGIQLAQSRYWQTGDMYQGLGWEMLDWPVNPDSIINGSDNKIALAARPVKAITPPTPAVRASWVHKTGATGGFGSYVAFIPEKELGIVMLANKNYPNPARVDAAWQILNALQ
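20 mM phosphate pH 7.0 + 0.01% (detergent screen) or 0.0001% Triton X-100; 5.3 nM AmpC reagent; cpd preinc 15 min RT; nitrocefin (800 uM stock) to start; A480 q20 s × 4 min; Activity was normalised to no-enzyme and no-compound control wells.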
Pf growth 96h = inhibits malaria parasite growth, 96 h. AID 504834. Potency, µM (highest dose often 28.7 µM), without a hit: at the top dose activity change, negative = inhibition, hits mostly inhibitors. P. falciparum luciferase reporter growth, 96 h. 320,000 tested, 6.9% active; note: % is set by controls: 0 for no effect and ±100 for the full control effect
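Two-generation exposure (96 h) targets delayed-death phenotype. Reporter parasites carrying integrated firefly luciferase, in red cells at 2% hematocrit and 0.05% parasitemia final, kept at 37 C, 5% CO2; luminescence loss indicates inhibition.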
SARS PLP yeast = blocks SARS-CoV papain-like protease in a yeast assay. S. cerevisiae expressing SARS-CoV PLpro, growth rescue. Potency, µM (titrated, usually from 32.9 µM), inactives show at the highest dose activity, positive = growth rescue, actives largely listed as activators. 330,000 tested, 0.19% active; calls by dose curve; note: 0% is about no effect; nearly all actives have a fitted effect of over 55% in size
AmpC inh no detg = AmpC beta-lactamase inhibition without detergent | Potency, µM (titrated, usually from 57.1 µM), inactives show at the top dose activity change, negative = inhibition, hits mostly inhibitors | 330,000 tested, 0.52% active | P00811 | AmpC nitrocefin hydrolysis, absorbance 480 nm, 0.0001% Triton;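 note: plate controls were no compound for no effect and no enzyme for full effect; nearly all actives have a fitted effect of over 20% in size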
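AmpC (5.3 nM in the dispensed reagent) in 20 mM phosphate pH 7.0 with 0.01% (detergent screen) or 0.0001% Triton X-100 was preincubated with compounds for 15 min at room temperature. Nitrocefin was then added from an 800 uM solution, and hydrolysis was followed at 480 nm.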
Sm TGR inh = blocks Schistosoma mansoni thioredoxin glutathione reductase; Q962Y6; purified TGR, DTNB reduction, TNB absorbance 405 nm; 360,000 tested, 3% active; Potency, µM (titrated, usually from 114 µM), for the others: top-dose activity change, negative = inhibition, hits mostly inhibitors; note: % is set by controls: 0 for no effect and ±100 for the full control effect; nearly all actives have a fitted effect of over 60% in size
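TGR 20 nM + NADPH 100 uM (dispensed conc.), cpd preinc 15 min RT; start with NADPH (500 uM addition) then DTNB (15 mM addition). Kinetic TNB absorbance, 405 nm filter. Four-parameter Hill fit across titration.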
* hit, by the source's call; [ ] = another dose, or the depositor's remark. The list is not random: actives were taken first. Their share in the collection is about 12%. Unless noted, calls come from the whole dose curve; as a rule, active = well fitted curve in the direction sought with a large enough effect; inconclusive = small, poorly fitted or top-dose-only effect, or another doubt; inactive = no such curve, though single readings can be large; an effect the other way counts as inactive or inconclusive. Potency is the fitted concentration of half-maximal effect.

CN(C)c1ccc(/C=N/NC(=O)CNC(=O)/C=C/c2ccco2)cc1 was read as Pf growth 48h 39%, AmpC detergent 3%, Pf growth 96h 31%, SARS PLP yeast -2%, AmpC inh no detg -32% and Sm TGR inh inconclusive.
Screening CCOC(=O)c1cc(-c2cccc([N+](=O)[O-])c2)nc2[nH]c(=O)[nH]c(=O)c12 returned Pf growth 48h 12%, AmpC detergent -1%, Pf growth 96h 78%, SARS PLP yeast -1%, AmpC inh no detg -14% and Sm TGR inh -17%.
O=C(Nc1ccc(F)cc1)c1ccccc1Oc1ccc(C(F)(F)F)cc1[N+](=O)[O-] was read as Pf growth 48h 10µM*, AmpC detergent -7%, Pf growth 96h -99%, SARS PLP yeast -28%, AmpC inh no detg -36% and Sm TGR inh 2%.
For c1ccc(C2(c3ccccc3)CC2C2=NCCN2)cc1 (stereo unspecified) the results were Pf growth 48h inconclusive and Pf growth 96h 13µM*.
Screening O=C1NC(=O)N(CCc2ccc(F)cc2)C(=O)/C1=C/c1cccs1 returned Pf growth 48h 16%, AmpC detergent inconclusive, Pf growth 96h 19%, SARS PLP yeast 1%, AmpC inh no detg -36% and Sm TGR inh inconclusive.
Screening O=C(NCc1ccccc1)N1CCC(n2cnc3cc(F)ccc32)CC1 returned Pf growth 48h inconclusive, AmpC detergent -6%, Pf growth 96h -19%[5.75 µM], SARS PLP yeast 2%, AmpC inh no detg 0% and Sm TGR inh -5%.
`C[C@@H]1C(NC(=O)c2ccccc2)CC2CC1C2(C)C` (stereo partly specified) gave Pf growth 48h -14%, AmpC detergent 1%, Pf growth 96h 7.4µM*, SARS PLP yeast -14%, AmpC inh no detg -6% and Sm TGR inh -1%.
For Cc1c(C(=O)Nc2ccccc2[N+](=O)[O-])csc1-c1ccccc1 the results were Pf growth 48h 12%, AmpC detergent 2%, Pf growth 96h -13%, SARS PLP yeast -52%, AmpC inh no detg -9% and Sm TGR inh 1%.
Screening COc1cccc(N(C(=O)Cn2nnc(-c3ccc(C)o3)n2)C(C(=O)NC(C)(C)C)c2cccs2)c1 (stereo unspecified) returned Pf growth 48h 13µM*, AmpC detergent 1%, Pf growth 96h -19%, SARS PLP yeast -2%, AmpC inh no detg 35% and Sm TGR inh 4%.
Screening Cc1ccc(Nc2nc(-c3ccc(S(=O)(=O)N4CCCC4)cc3)cs2)cc1C returned Pf growth 48h 1.9µM*, AmpC detergent -4%, Pf growth 96h 1.7µM*, SARS PLP yeast -5%, AmpC inh no detg inconclusive and Sm TGR inh -4%.
Screening CC(C)(C)NC(=O)c1ccc(NC(=O)c2ccccc2-c2ccccc2C(=O)O)cc1 returned Pf growth 48h inconclusive, AmpC detergent -8%, Pf growth 96h inconclusive, SARS PLP yeast 0%, AmpC inh no detg -14% and Sm TGR inh 22%.
`COc1cc(/C=N/N=C(\N)c2nonc2N)cc(OC)c1O` gave Pf growth 48h 71%, AmpC detergent -5%, Pf growth 96h 52%, SARS PLP yeast -2%, AmpC inh no detg -35% and Sm TGR inh 28µM*.
Screening O=C(NC(=S)Nc1cc(Cl)ccc1O)c1cccc(Br)c1 returned Pf growth 48h inconclusive, AmpC detergent -9%, Pf growth 96h 3.3µM*, SARS PLP yeast 0%, AmpC inh no detg -44% and Sm TGR inh -4%.
For CC1(C)Cc2c(C#N)c(NCCN3CCOCC3)nc(-c3ccco3)c2CO1 the results were Pf growth 48h 13µM*, AmpC detergent inconclusive, Pf growth 96h 10µM*, SARS PLP yeast -1%, AmpC inh no detg 129% and Sm TGR inh 35µM*.
`CCCCCc1cc(=O)oc2c(C(CCN3CCCC3)c3cc(OC)c(OC)c(OC)c3)c(OC)cc(OC)c12` (stereo unspecified) gave Pf growth 48h 2.6µM*, AmpC detergent -4%, Pf growth 96h 3.3µM*, SARS PLP yeast 0%, AmpC inh no detg 170% and Sm TGR inh -2%.
For O=C(Nc1nc2c(F)cc(F)cc2s1)C1CC(=O)N(Cc2ccco2)C1 (stereo unspecified) the results were Pf growth 48h 1%, AmpC detergent -5%, Pf growth 96h 5%, SARS PLP yeast 2%, AmpC inh no detg -15% and Sm TGR inh 5µM*.
For CCOC(=O)c1sc(N2C(=O)c3oc4ccc(C)cc4c(=O)c3C2c2ccccc2F)nc1C (stereo unspecified) the results were AmpC detergent 17% and Sm TGR inh -4%.
`CCOC(=O)[C@H]1[C@H]2COc3ccc(Cl)cc3[C@@H]2N2C(=O)CN(Cc3ccco3)C(=O)[C@@]12C` gave Pf growth 48h inconclusive, AmpC detergent 1%, Pf growth 96h inconclusive, SARS PLP yeast -9%, AmpC inh no detg 98% and Sm TGR inh 16µM*.
Screening COc1ccc(Br)cc1CNC(=O)C(C)n1nc(C)n2c(cc3occc32)c1=O (stereo unspecified) returned AmpC detergent 21% and Sm TGR inh 0%.
For Cc1ccc(C(=O)Nc2ccc(C(=O)O)cc2)cc1S(=O)(=O)NCc1ccccc1 the results were Pf growth 48h 16%, AmpC detergent 0%, Pf growth 96h inconclusive, SARS PLP yeast -2%, AmpC inh no detg -28% and Sm TGR inh 5%.
O=C(CC(=O)c1ccccc1)Nc1ccccc1C(F)(F)F was read as Pf growth 48h 21%, AmpC detergent 0%, Pf growth 96h 12µM*, SARS PLP yeast -1%, AmpC inh no detg -38% and Sm TGR inh 11%.
For CCCCCc1cc(=O)oc2c(C(CCN(CC)CC)c3ccc(OC)cc3)c(OC)cc(OC)c12 (stereo unspecified) the results were Pf growth 48h 3.3µM*, AmpC detergent 3%, Pf growth 96h 1.9µM*, SARS PLP yeast 0%, AmpC inh no detg 182% and Sm TGR inh 16%.
Screening O=C(O)C1=C[C@H](c2ccccc2)C[C@H](OCc2ccc(CO)cc2)O1 returned Pf growth 48h 53%, AmpC detergent 11%, Pf growth 96h 63%, SARS PLP yeast -1%, AmpC inh no detg -22% and Sm TGR inh inconclusive.
